The list is not random: actives were taken first. Their share in the collection is about 1.2%.
gsp antag: qHTS for Antagonists of gsp, the Etiologic Mutation Responsible for Fibrous Dysplasia/McCune-Albright Syndrome: qHTS; gsp-mutant cells, cAMP HTRF, 30 min; Potency, µM (doses to about 76.9 µM), for the others: at the top dose activity change, negative = inhibition, actives largely listed as inhibitors; 0.4% of 340,000 active; AID 624288, 2012; calls by dose curve; cell line not stated here;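 further: intracellular cAMP measured with PDE inhibitor Ro 20-1724 present during compound exposure; potency means the concentration at half of the fitted maximal effect; on the % scale 0 is the no-effect control and ±100 the full control effect; nearly all actives have a fitted effect of over 65% in size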
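Cells in G418 medium, seeded 16-24 h, 37C; buffer exchange to DPBS + 1 mM CaCl2, 0.5 mM MgCl2, 0.05% BSA; cpds in DMSO + […] (300 uM stock), 30 min 37C; HTRF cAMP detection.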
RXFP1 antagonist: qHTS Assay for Antagonists of the Relaxin Receptor RXFP1 | Relaxin receptor 1 (Homo sapiens), Q9HBX9 | HEK293-RXFP1, relaxin-stimulated cAMP HTRF, 30 min; active compounds read low | activity change, negative = inhibition, % at 57.5 µM | 0.59% of 350,000 active | AID 1259400, 2018;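 active means activity change of -60% or lower, but not beyond a set lower limit; inconclusive means change between -60% and -40%, or beyond the set limit; inactive means change above -40%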; further: on the % scale 0 is the no-effect control and ±100 the full control effect
Target sequence (Q9HBX9 whole entry, looked up): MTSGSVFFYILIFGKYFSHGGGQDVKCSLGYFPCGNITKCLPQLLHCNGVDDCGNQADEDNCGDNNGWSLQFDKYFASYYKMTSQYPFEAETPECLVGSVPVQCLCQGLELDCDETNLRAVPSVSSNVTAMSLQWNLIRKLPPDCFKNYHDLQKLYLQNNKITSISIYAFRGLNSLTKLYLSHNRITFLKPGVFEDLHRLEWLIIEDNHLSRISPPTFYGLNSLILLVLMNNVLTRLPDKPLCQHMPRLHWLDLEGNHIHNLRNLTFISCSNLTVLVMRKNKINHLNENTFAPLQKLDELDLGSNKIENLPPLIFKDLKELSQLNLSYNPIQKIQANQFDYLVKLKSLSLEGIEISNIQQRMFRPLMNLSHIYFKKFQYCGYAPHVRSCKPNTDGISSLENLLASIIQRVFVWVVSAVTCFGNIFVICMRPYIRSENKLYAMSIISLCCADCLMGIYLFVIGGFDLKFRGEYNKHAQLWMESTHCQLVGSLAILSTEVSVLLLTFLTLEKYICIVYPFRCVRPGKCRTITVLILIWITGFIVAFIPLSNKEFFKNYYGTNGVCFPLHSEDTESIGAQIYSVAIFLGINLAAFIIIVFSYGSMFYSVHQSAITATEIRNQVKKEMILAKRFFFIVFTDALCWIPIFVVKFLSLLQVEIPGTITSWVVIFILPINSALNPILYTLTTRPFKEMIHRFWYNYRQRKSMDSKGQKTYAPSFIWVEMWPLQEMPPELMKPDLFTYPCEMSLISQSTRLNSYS
RXFP1 ag: qHTS Assay for Agonists of the Relaxin Receptor RXFP1; HEK293T-RXFP1 cAMP TR-FRET, 30 min; response scale: percent of porcine relaxin response, buffer zero; 0.3% of 370,000 active; Potency, µM (doses to about 57.5 µM), for inactives: at the top dose activation, hits mostly activators; AID 2676, 2010; active means well fitted activation curve with a large enough effect; inconclusive means small, poorly fitted or top-dose-only effect; further: potency means the concentration at half of the fitted maximal effect; on the % scale 0 is the no-effect control and ±100 the full control effect; nearly all actives have a fitted effect of over 60% in size
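HEK293 cells stably expressing RXFP1, treated 30 min at 37C with compounds plus PDE4 inhibitor Ro 20174; cAMP measured by HTRF TR-FRET. Normalized to buffer and 29 nM porcine relaxin; EC50 by Hill fit.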
gsp ag: qHTS for Agonist of gsp, the Etiologic Mutation Responsible for Fibrous Dysplasia/McCune-Albright Syndrome: qHTS | gsp mutant cells, cAMP HTRF, 30 min | Potency, µM (top dose mostly 76.9 µM), for the others: top-dose activation (cAMP increase), actives largely listed as activators | 0.13% of 340,000 active; active means well fitted activation curve with a large enough effect; inconclusive means small, poorly fitted or top-dose-only effect, or another doubt; inactive means no such curve, though single readings can be large or run the other way; cell line not stated here;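 further: phosphodiesterase inhibitor Ro 20-1724 added with compounds to block cAMP breakdown; potency means the concentration at half of the fitted maximal effect; nearly all actives have a fitted effect of over 60% in size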
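Cells stably selected in G418 were plated at 2000/well, grown 16-24 hr, then given compounds in DMSO with the PDE inhibitor […] (300 uM solution added) for 30 min at 37C; cAMP was read by HTRF.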
Akt phos inh: HTS Assay for Inhibitors of Akt Phophorylation: Primary Screen; Neuro2A IGF-stimulated pAkt S473 HTRF, 20 min; active compounds read low; activity change, % for hits at 50 µM; 0.32% of 360,000 active; in the data active means activity change below about -80%; inconclusive means mostly about -51% to -80%; further: on the % scale 0 is the no-effect control and ±100 the full control effect
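Neuro2A cells in DMEM with 0.5% FBS, overnight at 37 deg C, given compound at single 50 µM final, then IGF (6 nM final) for 20 min at 37 deg C. Lysed; phospho-Akt Ser473 by HTRF after 24 h, 665/615 ratio.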
* marks the source's active call; other numbers are inactive results; i = inactive; ? = inconclusive; · = no result given; + = active, no number; [ ] = another dose, or the depositor's remark.

SMILES	gsp antag	RXFP1 antagonist	RXFP1 ag	gsp ag	Akt phos inh
CC(C)(CNS(C)(=O)=O)SCc1ccc(Cl)cc1	11%	11	4%	14%	i
CCN1CCN(c2nc(SC)nc3sc4c(c23)CC(C)(C)OC4)CC1	-3%	·	4%	-34%	i
COc1ccc(C(=O)NCCn2cc(SCC(=O)Nc3ccc(F)cc3)c3ccccc32)cc1	·	·	2%	·	·
CCCCN(C)CCn1c(=S)[nH]c2cc(OCC)c(OCC)cc2c1=O	-7%	5	-1%	-68%	i
CCc1nc(SCC(=O)NCCc2ccccc2)c2oc3ccccc3c2n1	8%	-8	?	9%	-103%*
CCOC(=O)N1CCC(Nc2ccc(Cl)cc2N)CC1	·	-22	·	·	·
CN1CCN(NC(=O)c2ccc(Cl)c([N+](=O)[O-])c2)CC1	4%[15.4 µM]	-9	-1%	17%	-112%*
COc1ccc(NC(=O)N[C@@H](CCSC)C(=O)O)cc1Cl	13%	-5	3%	0%	-115%*
CCCc1cc(-c2n[nH]c(=S)n2-c2cccc(C)c2)cs1	·	-31	1%	-4%[15.4 µM]	i
CCCCCC1Nc2cc(C(F)(F)F)c(S(N)(=O)=O)cc2S(=O)(=O)N1 (configuration not stated)	·	-2	·	·	·
COc1cccc(C(=O)Nc2ccc3nc(SCC(=O)N4CCc5ccccc54)sc3c2)c1	·	·	2%	·	·
COc1ccc(C(=O)c2sc3nc(C)cc(-c4cccs4)c3c2N)cc1OC	-15%	-8	5%	?	i
Cn1cccc1Cc1nnc(SCC(=O)Nc2ccc(F)cc2F)n1-c1ccc(F)cc1	-3%	·	0%	-35%	i
Cc1cc(O)c(C)c(C)c1O	·	26	·	·	·
COc1ccc(C(=O)CCC(=O)N2CCN(c3cccc(Cl)c3)CC2)cc1	35µM*	-12	1%	?	i
Cc1noc(NS(=O)(=O)c2ccc(NC(=O)Nc3ccc(Cl)c(Cl)c3)cc2)c1C	-16%	6	0%	?	-107%*
Cc1cc(C(=O)COC(=O)c2ccc(O)cc2)c(C)n1-c1ccccc1F	9%	-83*	2%	10%[15.4 µM]	i
O=C(Nc1c(C(=O)N2CCN(c3ccccc3)CC2)oc2ccccc12)c1ccco1	·	-11	-3%	·	·
Cc1ccc(F)cc1NC(=O)N1CCN(c2ccnc3cc(Cl)ccc23)CC1	35µM*	-11	0%	-1%	i
COc1ccccc1OCc1ccc(C(=O)N2CCN3CCCC3C2)cc1 (configuration not stated)	3%	2	0%	-23%	-105%*
Cc1cccc([C@@H]2[C@@H]3C(=O)N(Cc4ccccc4)C(=O)[C@@H]3[C@]3(C)C(=O)N(c4cccc(F)c4)C(=O)N23)c1	28µM*	·	0%	·	i
Cc1nn(CCc2nn[nH]n2)c2nc(-c3ccc(C4CCCCC4)cc3)cc(C(F)(F)F)c12	11µM*	-18	0%	15%[15.4 µM]	i
COc1ccc(C(=O)N=C2SC3CS(=O)(=O)CC3N2c2ccc(N(C)C)cc2)cc1OC (configuration not stated)	0%	-76*	29%	?	·
COC(=O)/C=C\C(=O)OC	·	-7	·	·	·
O=C(c1ccco1)N1CCN(Cc2cc(=O)c(OCc3ccccc3)co2)CC1	8%	-13	-2%	20µM*	i
SMILES	gsp antag	RXFP1 antagonist	RXFP1 ag	gsp ag	Akt phos inh
C/C=C/c1ccc(OCCNCc2ccccc2)c(OC)c1	6%	6	0%	6%	i
O=C(Nc1cccc2c1CCCC2)c1cc([N+](=O)[O-])ccc1Cl	-15%	2	-1%	?	i
O=C(CSc1nnc(CNC(=O)c2c(F)cccc2Cl)o1)Nc1ccc2c(c1)OCCO2	10%	1	2%	1%	i
Clc1ccc(-c2csc(-c3ccno3)n2)cc1	-2%	-17	4%	-6%[15.4 µM]	i
CCc1nc(Nc2cccc(O)c2)c2oc3ccccc3c2n1	-26%	-76*	5%	22%	i
Cn1c(=O)c2[nH]c(SCCN3CCOCC3)nc2n(C)c1=S	?	-72*	·	27%	i
O=C(CN1CCN(C(c2ccccc2)c2ccccc2)CC1)NCc1ccccc1	-6%	-74*	-2%	?	i
Cc1cc2c(s1)c1c(C)nn(Cc3ccccc3F)c(=O)c1n2C	·	·	11%	·	·
C[C@@H]1CN(CCCn2c3ccccc3c3ccccc32)C[C@H](C)N1	·	-97*	3%	·	·
O=C(Nc1ccc(N2CCOCC2)c(Cl)c1)c1ccc(Cl)cc1	-28%	-83*	2%	4%[15.4 µM]	i
Cn1c(=O)c2c(c3ccccc31)OC(C)(C)CC2	+[activator]	-12	5%	-14%[15.4 µM]	i
c1ccc(-c2cnnc(SCc3cn4cccnc4n3)n2)cc1	13%	-7	11%	?	-112%*
O=C1/C(=C/c2cccnc2)Oc2cc(OS(=O)(=O)c3ccc(F)cc3)ccc21	?	-5	-1%	-21%	i
O=c1c(S(=O)(=O)c2ccccc2)cn(Cc2ccc(F)cc2)c2cc(N3CCCC3)c(F)cc12	·	9	0%	·	·
O=S(=O)(c1ccc(Cl)cc1)N1CCC(c2ccncc2)CC1	·	-4	0%	·	·
COc1ccc(-c2nc(CN3CCC(C(=O)NCCCOC(C)C)CC3)c(C)o2)cc1OC	·	·	-2%	·	·
Cc1ccc(S(=O)(=O)N/N=C/c2cc(Br)c(C)o2)cc1	-9%	-8	0%	-29%	-95%*
COc1ccccc1C(CNC(=O)c1cccc(S(=O)(=O)N2CCCc3ccccc32)c1)N(C)C (configuration not stated)	2%	-2	·	?	i
Cc1ccc(OCC(=O)Nc2nnc(S(=O)(=O)N3c4ccccc4CC3C)s2)cc1 (configuration not stated)	·	-28	0%	·	·
CC(C)c1nc2sc3c(SCC(=O)NCc4ccco4)ncnc3c2c2c1CCC2	8%	-16	?	?	-95%*
Fc1ccc(CNC(=S)Nc2cccc(C(F)(F)F)c2)cc1	-4%	-12	-1%	1%	i
O=C(OCc1ccccc1)N(CCCCN(CCCNCc1ccccc1)C(=O)OCc1ccccc1)CCCNCc1ccccc1	18%	-94*	·	-5%	i

Source: PubChem BioAssay (National Center for Advancing Translational Sciences (NCATS))
